PMC5700166
Residue numbers refer to the chain shown, from its start.

Tests used:
Assay in all cases: protein-binding microarray (PBM); PBM: ~300 nM protein, 6 mM HEPES pH 7.8, 80 mM KCl, 0.5 mM EDTA, 0.5 mM EGTA, 6% glycerol, 35 ng/ul poly-dIdC, 1% milk, 1 h, room temperature; Ap Aiptasia and Nv Nematostella (sea anemones) / Co Capsaspora / Aq Amphimedon (sponge) / Dm Drosophila / Hu human; RHD is the Rel homology domain; high values mean tight binding
Settings in all cases: dsDNA, one strand shown
GST-Dm-Relish = target: T1, GST-Dm-Relish (Drosophila melanogaster, UniProt Q94527 99-473)
T1 sequence: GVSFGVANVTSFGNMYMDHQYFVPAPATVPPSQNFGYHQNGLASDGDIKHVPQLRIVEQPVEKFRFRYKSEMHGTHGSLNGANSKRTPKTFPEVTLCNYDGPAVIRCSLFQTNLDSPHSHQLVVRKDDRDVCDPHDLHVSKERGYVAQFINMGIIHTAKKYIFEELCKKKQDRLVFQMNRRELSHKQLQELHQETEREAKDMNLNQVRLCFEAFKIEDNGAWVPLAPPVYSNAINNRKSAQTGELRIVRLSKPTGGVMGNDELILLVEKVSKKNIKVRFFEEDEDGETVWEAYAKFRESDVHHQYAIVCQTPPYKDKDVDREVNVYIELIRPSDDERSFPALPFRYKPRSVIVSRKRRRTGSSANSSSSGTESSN

GST-Aq-NF-kB = target: T2, GST-Aq-NF-kB (Amphimedon queenslandica, UniProt A9Y5G7 2-389)
T2 sequence: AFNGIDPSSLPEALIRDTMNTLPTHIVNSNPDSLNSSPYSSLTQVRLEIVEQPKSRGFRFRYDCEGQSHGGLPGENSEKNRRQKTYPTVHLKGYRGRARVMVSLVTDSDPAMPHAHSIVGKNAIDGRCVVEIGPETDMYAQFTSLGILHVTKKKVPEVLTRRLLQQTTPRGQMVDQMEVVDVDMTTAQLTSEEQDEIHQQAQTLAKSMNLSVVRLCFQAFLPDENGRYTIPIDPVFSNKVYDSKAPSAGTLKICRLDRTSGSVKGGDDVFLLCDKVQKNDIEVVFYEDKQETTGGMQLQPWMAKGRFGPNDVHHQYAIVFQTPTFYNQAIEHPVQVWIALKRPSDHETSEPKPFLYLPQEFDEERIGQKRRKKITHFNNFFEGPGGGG

[1] = target: T3, GST-Nv-NF-kB (Cys allele) (Nematostella vectensis, UniProt E5G601 2-411)
T3 sequence: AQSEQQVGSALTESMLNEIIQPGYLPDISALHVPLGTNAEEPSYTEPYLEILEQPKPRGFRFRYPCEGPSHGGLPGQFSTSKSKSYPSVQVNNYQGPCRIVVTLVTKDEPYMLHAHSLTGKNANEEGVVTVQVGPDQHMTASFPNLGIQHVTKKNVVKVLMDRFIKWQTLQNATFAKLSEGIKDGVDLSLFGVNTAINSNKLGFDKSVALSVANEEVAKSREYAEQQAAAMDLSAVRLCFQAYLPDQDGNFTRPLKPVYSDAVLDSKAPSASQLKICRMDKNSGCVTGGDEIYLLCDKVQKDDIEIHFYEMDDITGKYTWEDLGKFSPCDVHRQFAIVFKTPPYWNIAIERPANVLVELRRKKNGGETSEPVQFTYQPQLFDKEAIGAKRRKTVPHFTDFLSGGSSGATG

GST-Hu-p50 = GST-Hu-p50 (Homo sapiens, UniProt P19838 7-356)
[2] = target: T4, GST-Nv-NF-kB (Ser allele) (Nematostella vectensis, UniProt A7UNT2 2-411)
T4 sequence: T3 sequence with Q21R, C66S, S207N, E215Q, V217A, E225K, A268E, D399E

GST-Co-NF-kB = target: T5, GST-Co-NF-kB (Capsaspora owczarzaki, UniProt F1ARL5 200-546)
T5 sequence: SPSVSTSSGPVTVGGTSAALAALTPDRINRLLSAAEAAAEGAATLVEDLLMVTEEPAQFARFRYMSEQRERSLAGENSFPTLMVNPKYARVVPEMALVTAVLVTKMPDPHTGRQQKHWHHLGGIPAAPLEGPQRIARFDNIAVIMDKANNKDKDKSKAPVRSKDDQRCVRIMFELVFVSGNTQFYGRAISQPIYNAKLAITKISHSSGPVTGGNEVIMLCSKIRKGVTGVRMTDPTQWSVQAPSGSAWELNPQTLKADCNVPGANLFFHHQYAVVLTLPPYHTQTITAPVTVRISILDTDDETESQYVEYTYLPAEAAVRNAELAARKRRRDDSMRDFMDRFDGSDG

GST-Ap-NF-kB RHD = target: T6, GST-Ap-NF-kB RHD (Exaiptasia pallida (Aiptasia), UniProt A0A913YAJ5 2-422)
T6 sequence: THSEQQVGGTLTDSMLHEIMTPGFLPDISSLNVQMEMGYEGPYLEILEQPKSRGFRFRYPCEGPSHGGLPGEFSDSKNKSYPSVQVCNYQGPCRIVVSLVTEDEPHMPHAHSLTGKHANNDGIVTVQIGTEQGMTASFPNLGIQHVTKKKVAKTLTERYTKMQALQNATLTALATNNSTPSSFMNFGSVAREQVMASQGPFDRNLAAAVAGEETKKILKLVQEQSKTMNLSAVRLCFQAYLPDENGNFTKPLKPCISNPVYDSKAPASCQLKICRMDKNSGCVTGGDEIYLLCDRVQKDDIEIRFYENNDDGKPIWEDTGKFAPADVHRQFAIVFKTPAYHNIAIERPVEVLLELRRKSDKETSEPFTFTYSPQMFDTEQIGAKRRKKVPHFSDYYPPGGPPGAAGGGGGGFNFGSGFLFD

Sequence of GST-Hu-p50 (P19838 7-356): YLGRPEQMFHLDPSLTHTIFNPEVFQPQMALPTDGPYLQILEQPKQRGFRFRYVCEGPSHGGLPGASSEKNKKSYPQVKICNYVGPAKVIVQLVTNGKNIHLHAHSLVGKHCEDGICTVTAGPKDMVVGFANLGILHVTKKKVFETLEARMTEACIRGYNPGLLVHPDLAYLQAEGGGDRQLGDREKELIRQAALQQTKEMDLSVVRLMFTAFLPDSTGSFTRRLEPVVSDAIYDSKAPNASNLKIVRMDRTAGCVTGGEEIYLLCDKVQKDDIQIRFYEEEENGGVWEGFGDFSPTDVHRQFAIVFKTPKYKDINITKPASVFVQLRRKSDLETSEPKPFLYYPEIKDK

CCGATTAACATCAGGAAAAACCATGATGTTAATCGGGTCTTGATTCGCTTGACGCTGCTG
binding signal (GST-Dm-Relish): 2.39 z-score
binding signal (GST-Aq-NF-kB): 2.94 z-score

CCGATTAACATCACCGAGTTAGTTGATGTTAATCGGGTCTTGATTCGCTTGACGCTGCTG
binding signal [1]: 1.15 z-score
binding signal (GST-Hu-p50): 1.5 z-score

CCGATTAACATCAATTCCCAACCTGATGTTAATCGGGTCTTGATTCGCTTGACGCTGCTG
binding signal [1]: 2.15 z-score
binding signal [2]: 1.9 z-score
binding signal (GST-Co-NF-kB): 2.06 z-score
binding signal (GST-Hu-p50): 1.06 z-score

CCGATTAACATCACGTGTGTAGGTGATGTTAATCGGGTCTTGATTCGCTTGACGCTGCTG
binding signal [2]: 1.58 z-score
binding signal (GST-Hu-p50): 1.87 z-score

CCGATTAACATCAAAATTTCCACTGATGTTAATCGGGTCTTGATTCGCTTGACGCTGCTG
binding signal (GST-Dm-Relish): 1.61 z-score
binding signal (GST-Aq-NF-kB): 1.15 z-score

CCGATTAACATCAGGAAGGGCGGTGATGTTAATCGGGTCTTGATTCGCTTGACGCTGCTG
binding signal (GST-Ap-NF-kB RHD): 1.05 z-score
binding signal (GST-Co-NF-kB): 1.08 z-score
binding signal (GST-Hu-p50): 1.07 z-score

CCGATTAACATCAGCAAATTTCCTGATGTTAATCGGGTCTTGATTCGCTTGACGCTGCTG
binding signal (GST-Hu-p50): 1.07 z-score

CCGATTAACATCAGGGCCAAAAATGATGTTAATCGGGTCTTGATTCGCTTGACGCTGCTG
binding signal (GST-Hu-p50): 1.38 z-score

CCGATTAACATCACCTTTTACATTGATGTTAATCGGGTCTTGATTCGCTTGACGCTGCTG
binding signal (GST-Hu-p50): 1.53 z-score

CCGATTAACATCAGGAAATTTTATGATGTTAATCGGGTCTTGATTCGCTTGACGCTGCTG
binding signal (GST-Dm-Relish): 1.46 z-score
binding signal (GST-Aq-NF-kB): 1.85 z-score

CCGATTAACATCACCTTGAACGGTGATGTTAATCGGGTCTTGATTCGCTTGACGCTGCTG
binding signal [1]: 1.56 z-score
binding signal [2]: 1.73 z-score
binding signal (GST-Dm-Relish): 1.69 z-score
binding signal (GST-Hu-p50): 2.74 z-score

CCGATTAACATCAGGATTTTCCATGATGTTAATCGGGTCTTGATTCGCTTGACGCTGCTG
binding signal (GST-Dm-Relish): 1.28 z-score
binding signal (GST-Aq-NF-kB): 2.57 z-score

CCGATTAACATCACCCCGCATGCTGATGTTAATCGGGTCTTGATTCGCTTGACGCTGCTG
binding signal (GST-Ap-NF-kB RHD): 1.75 z-score
binding signal (GST-Co-NF-kB): 1.97 z-score
binding signal (GST-Hu-p50): 1.34 z-score

CCGATTAACATCACCGAAATTCCTGATGTTAATCGGGTCTTGATTCGCTTGACGCTGCTG
binding signal [2]: 1.53 z-score
binding signal (GST-Dm-Relish): 1.25 z-score
binding signal (GST-Hu-p50): 2.52 z-score

CCGATTAACATCAAGGAAAGTACTGATGTTAATCGGGTCTTGATTCGCTTGACGCTGCTG
binding signal (GST-Dm-Relish): 4.7 z-score
binding signal (GST-Aq-NF-kB): 2.33 z-score

CCGATTAACATCATATTGGGAAATGATGTTAATCGGGTCTTGATTCGCTTGACGCTGCTG
binding signal [1]: 2.26 z-score
binding signal [2]: 1.92 z-score
binding signal (GST-Co-NF-kB): 2.03 z-score
binding signal (GST-Hu-p50): 1.12 z-score

CCGATTAACATCAAGATTAGGGATGATGTTAATCGGGTCTTGATTCGCTTGACGCTGCTG
binding signal (GST-Ap-NF-kB RHD): 1.31 z-score

CCGATTAACATCACGGAAAAAACTGATGTTAATCGGGTCTTGATTCGCTTGACGCTGCTG
binding signal [1]: 1.12 z-score
binding signal [2]: 1.13 z-score
binding signal (GST-Co-NF-kB): 1.37 z-score
binding signal (GST-Dm-Relish): 1.6 z-score
binding signal (GST-Hu-p50): 1.36 z-score

CCGATTAACATCATGGTGCTTAATGATGTTAATCGGGTCTTGATTCGCTTGACGCTGCTG
binding signal (GST-Hu-p50): 1.41 z-score

CCGATTAACATCATTTCTTACGGTGATGTTAATCGGGTCTTGATTCGCTTGACGCTGCTG
binding signal (GST-Dm-Relish): 1.25 z-score
binding signal (GST-Hu-p50): 1.44 z-score

CCGATTAACATCACAGCGTGAGGTGATGTTAATCGGGTCTTGATTCGCTTGACGCTGCTG
binding signal (GST-Dm-Relish): 1.34 z-score
binding signal (GST-Hu-p50): 1.16 z-score

CCGATTAACATCACCTAACTTGATGATGTTAATCGGGTCTTGATTCGCTTGACGCTGCTG
binding signal [2]: 1.07 z-score
binding signal (GST-Hu-p50): 1.66 z-score

CCGATTAACATCATGATATCCGGTGATGTTAATCGGGTCTTGATTCGCTTGACGCTGCTG
binding signal (GST-Dm-Relish): 1.07 z-score
binding signal (GST-Hu-p50): 1.11 z-score

CCGATTAACATCAGGAAATTGCCTGATGTTAATCGGGTCTTGATTCGCTTGACGCTGCTG
binding signal [1]: 1.05 z-score
binding signal (GST-Hu-p50): 1.3 z-score

CCGATTAACATCACCTTAGGTTTTGATGTTAATCGGGTCTTGATTCGCTTGACGCTGCTG
binding signal (GST-Hu-p50): 1.04 z-score

CCGATTAACATCATGTTTGCGGGTGATGTTAATCGGGTCTTGATTCGCTTGACGCTGCTG
binding signal (GST-Ap-NF-kB RHD): 1.22 z-score
binding signal (GST-Co-NF-kB): 1.02 z-score
binding signal (GST-Hu-p50): 1.53 z-score
